The text below walks through data of publication PMC7862700, “An all-to-all approach to the identification of sequence-specific readers for epigenetic DNA modifications on cytosine”.

Common to all, as to experiment: DAPPL (digital affinity profiling via proximity ligation, sequencing); 10 mM Tris-HCl pH 7.5, 50 mM NaCl, 1 mM DTT, 4% glycerol, room temperature, 30 min; GST-TFs on glutathione beads, 16-mer random dsDNA library, 0.1% formaldehyde crosslink after washing; high values mean tight binding
What all share (conditions): protein: recombinant; tags: N-terminal GST; dsDNA, one strand shown

One test has as its target T1, FLI1 (Homo sapiens, UniProt Q01543 1-452).
T1 sequence: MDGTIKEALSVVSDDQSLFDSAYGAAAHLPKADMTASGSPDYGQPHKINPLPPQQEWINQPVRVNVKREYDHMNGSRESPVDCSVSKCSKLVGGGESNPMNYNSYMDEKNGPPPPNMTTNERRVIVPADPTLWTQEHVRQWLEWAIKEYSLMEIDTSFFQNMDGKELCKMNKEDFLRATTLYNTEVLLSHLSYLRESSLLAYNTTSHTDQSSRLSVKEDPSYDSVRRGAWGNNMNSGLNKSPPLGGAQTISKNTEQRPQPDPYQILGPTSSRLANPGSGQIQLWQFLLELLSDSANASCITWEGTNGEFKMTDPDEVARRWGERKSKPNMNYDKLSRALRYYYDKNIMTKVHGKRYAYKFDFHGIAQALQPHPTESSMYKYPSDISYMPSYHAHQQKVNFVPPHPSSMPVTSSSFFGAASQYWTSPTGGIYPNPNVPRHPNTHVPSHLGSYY
The method in brief:
(§1)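 A tag-only sample was pooled with DNA-barcoded human transcription factors that had been expressed in yeast as GST fusions and captured on glutathione beads. The pools were incubated for 30 min at room temperature with 200 nmole of a random double-stranded 16-mer DNA library in Tris/NaCl/DTT/glycerol buffer, then washed, crosslinked with 0.1% formaldehyde, proximity-ligated (BsaI/T4 ligase, 1 h, 37 °C), PCR-amplified and sequenced on an Illumina NextSeq500. Binding signal is each hexamer's read frequency for a factor divided by its frequency for the tag-only sample.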

A further test addresses T2, ELK1 (Homo sapiens, UniProt P19419 1-428).
T2 sequence: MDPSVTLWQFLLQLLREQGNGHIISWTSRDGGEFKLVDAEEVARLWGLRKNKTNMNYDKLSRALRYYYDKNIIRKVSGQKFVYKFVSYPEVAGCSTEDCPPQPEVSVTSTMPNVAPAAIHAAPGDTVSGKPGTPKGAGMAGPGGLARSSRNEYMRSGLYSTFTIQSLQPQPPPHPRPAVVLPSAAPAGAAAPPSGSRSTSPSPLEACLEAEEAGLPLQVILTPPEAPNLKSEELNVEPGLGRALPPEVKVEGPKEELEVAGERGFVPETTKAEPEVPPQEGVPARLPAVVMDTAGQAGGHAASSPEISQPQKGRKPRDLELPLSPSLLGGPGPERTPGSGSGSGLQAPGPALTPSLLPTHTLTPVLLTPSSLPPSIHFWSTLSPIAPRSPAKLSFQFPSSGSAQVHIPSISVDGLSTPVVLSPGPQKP
The gist of the method: as §1

The target in a further test is T3, GABPA (Homo sapiens, UniProt Q06546 1-454).
T3 sequence: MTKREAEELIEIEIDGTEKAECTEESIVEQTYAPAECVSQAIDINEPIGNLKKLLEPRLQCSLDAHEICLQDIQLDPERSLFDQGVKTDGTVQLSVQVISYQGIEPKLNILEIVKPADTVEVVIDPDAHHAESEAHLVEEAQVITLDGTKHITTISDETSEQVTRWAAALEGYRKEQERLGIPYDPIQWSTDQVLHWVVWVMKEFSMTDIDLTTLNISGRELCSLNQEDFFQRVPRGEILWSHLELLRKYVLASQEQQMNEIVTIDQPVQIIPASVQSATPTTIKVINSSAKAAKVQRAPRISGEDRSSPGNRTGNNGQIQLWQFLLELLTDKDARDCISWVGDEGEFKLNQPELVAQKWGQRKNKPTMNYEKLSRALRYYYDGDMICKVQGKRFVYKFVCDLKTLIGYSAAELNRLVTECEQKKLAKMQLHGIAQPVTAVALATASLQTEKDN
The method in brief:
as §1

A further test concerns the target T4, ERG (Homo sapiens, UniProt P11308 1-479).
T4 sequence: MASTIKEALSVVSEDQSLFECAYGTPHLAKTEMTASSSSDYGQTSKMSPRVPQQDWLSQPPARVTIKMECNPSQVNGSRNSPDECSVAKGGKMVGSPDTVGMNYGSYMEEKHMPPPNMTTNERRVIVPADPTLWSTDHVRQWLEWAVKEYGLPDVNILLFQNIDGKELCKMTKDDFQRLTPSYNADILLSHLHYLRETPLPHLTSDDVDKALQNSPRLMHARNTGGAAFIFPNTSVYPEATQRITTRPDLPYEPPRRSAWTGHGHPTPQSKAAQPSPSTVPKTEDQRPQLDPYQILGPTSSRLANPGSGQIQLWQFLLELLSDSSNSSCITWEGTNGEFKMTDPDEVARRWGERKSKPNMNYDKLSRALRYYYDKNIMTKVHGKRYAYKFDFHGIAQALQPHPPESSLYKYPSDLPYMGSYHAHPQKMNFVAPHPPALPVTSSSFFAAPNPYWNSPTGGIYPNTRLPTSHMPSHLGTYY
The method in brief:
as §1

The target of a further test is ELF1 (Homo sapiens, UniProt P32519 1-619). The method in brief: as §1
Another test concerns the target T5, EHF (Homo sapiens, UniProt Q9NZC4 1-300).
T5 sequence: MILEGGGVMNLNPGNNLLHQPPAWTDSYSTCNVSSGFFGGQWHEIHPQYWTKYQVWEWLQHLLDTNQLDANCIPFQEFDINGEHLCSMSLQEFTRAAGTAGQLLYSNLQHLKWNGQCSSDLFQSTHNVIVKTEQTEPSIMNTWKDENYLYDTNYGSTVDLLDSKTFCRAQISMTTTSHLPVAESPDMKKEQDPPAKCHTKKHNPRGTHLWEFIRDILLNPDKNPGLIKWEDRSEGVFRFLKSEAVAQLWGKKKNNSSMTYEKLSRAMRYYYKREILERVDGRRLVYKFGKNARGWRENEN
The method in brief:
as §1

In another test the target is SPI1 (Homo sapiens, UniProt P17947 1-270). The gist of the method: as §1
In another test the target is SPIB (Homo sapiens, UniProt Q01892 1-262). The gist of the method: as §1
The target in the next test is T6, ELK3 (Homo sapiens, UniProt P41970 1-407).
T6 sequence: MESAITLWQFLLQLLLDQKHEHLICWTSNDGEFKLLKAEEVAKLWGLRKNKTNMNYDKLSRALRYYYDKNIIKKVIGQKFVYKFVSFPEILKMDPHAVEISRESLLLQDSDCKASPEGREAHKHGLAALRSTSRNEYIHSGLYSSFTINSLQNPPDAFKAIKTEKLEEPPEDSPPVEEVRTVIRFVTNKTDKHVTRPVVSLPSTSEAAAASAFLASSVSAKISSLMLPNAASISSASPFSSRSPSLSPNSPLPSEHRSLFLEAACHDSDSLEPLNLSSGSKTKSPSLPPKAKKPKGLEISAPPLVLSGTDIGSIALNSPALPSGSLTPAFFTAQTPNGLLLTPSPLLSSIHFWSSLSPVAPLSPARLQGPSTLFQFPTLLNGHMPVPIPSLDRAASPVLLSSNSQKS
The gist of the method: as §1

ELF1, sequence (P32519 whole entry): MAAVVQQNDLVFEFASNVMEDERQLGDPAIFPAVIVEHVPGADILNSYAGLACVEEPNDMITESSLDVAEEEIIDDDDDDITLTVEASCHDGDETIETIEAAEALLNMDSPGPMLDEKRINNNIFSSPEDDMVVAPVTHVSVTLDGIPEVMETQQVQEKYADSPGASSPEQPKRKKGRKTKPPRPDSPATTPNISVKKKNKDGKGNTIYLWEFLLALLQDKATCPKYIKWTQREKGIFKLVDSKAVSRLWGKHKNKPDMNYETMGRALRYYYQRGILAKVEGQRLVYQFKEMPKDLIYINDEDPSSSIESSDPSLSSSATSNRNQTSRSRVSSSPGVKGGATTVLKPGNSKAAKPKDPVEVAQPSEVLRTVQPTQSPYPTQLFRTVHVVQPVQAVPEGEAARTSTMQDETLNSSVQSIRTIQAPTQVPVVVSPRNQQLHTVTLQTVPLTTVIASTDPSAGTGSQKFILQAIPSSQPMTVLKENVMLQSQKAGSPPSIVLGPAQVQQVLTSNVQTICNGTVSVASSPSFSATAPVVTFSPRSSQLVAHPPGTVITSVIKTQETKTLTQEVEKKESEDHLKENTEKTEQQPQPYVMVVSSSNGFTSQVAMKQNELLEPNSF
SPIB, sequence (Q01892 whole entry): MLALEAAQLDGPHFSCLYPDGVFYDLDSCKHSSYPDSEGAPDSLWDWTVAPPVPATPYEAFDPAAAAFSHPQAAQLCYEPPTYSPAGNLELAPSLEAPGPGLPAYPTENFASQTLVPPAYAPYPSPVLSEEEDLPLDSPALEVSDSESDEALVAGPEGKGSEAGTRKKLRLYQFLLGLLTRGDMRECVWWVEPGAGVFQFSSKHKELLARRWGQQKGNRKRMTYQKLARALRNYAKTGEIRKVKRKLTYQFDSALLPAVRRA

As for TTATGC, the binding signal with FLI1 is 1.34 fold enrichment (6-mer frequency, TF over GST control); with ELK1, 1.34 fold enrichment (6-mer frequency, TF over GST control); with GABPA, 1.22 fold enrichment (6-mer frequency, TF over GST control); with ERG it was 1.31 fold enrichment (6-mer frequency, TF over GST control); with ELF1 it was 1.15 fold enrichment (6-mer frequency, TF over GST control); in the test with EHF it was 1.43 fold enrichment (6-mer frequency, TF over GST control). Also, the binding signal in the test with SPI1 is 1.34 fold enrichment (6-mer frequency, TF over GST control); with SPIB it was 1.26 fold enrichment (6-mer frequency, TF over GST control); in the test with ELK3, 1.16 fold enrichment (6-mer frequency, TF over GST control).
On to TCCCCT, for which the binding signal with FLI1 was 1.59 fold enrichment (6-mer frequency, TF over GST control); with ELK1 it was 1.66 fold enrichment (6-mer frequency, TF over GST control); in the test with GABPA, 1.61 fold enrichment (6-mer frequency, TF over GST control); with ERG, 1.72 fold enrichment (6-mer frequency, TF over GST control); with ELF1, 1.74 fold enrichment (6-mer frequency, TF over GST control); with EHF, 1.67 fold enrichment (6-mer frequency, TF over GST control). Further, the binding signal was 2.29 fold enrichment (6-mer frequency, TF over GST control) in the test with SPI1; 1.8 fold enrichment (6-mer frequency, TF over GST control) in the test with SPIB; 1.86 fold enrichment (6-mer frequency, TF over GST control) with ELK3.
Turning to CACTTT, the binding signal with FLI1 was 1.25 fold enrichment (6-mer frequency, TF over GST control); in the test with ELK1, 1.33 fold enrichment (6-mer frequency, TF over GST control); with GABPA, 1.21 fold enrichment (6-mer frequency, TF over GST control); in the test with ERG it was 1.26 fold enrichment (6-mer frequency, TF over GST control); with ELF1, 1.35 fold enrichment (6-mer frequency, TF over GST control); with EHF, 1.36 fold enrichment (6-mer frequency, TF over GST control). For the same sequence, the binding signal in the test with SPI1 was 1.39 fold enrichment (6-mer frequency, TF over GST control); with SPIB, 1.37 fold enrichment (6-mer frequency, TF over GST control); in the test with ELK3, 1.29 fold enrichment (6-mer frequency, TF over GST control).
On to GTTCTT, for which the binding signal in the test with FLI1 was 1.19 fold enrichment (6-mer frequency, TF over GST control); in the test with ELK1, 1.22 fold enrichment (6-mer frequency, TF over GST control); with GABPA, 1.09 fold enrichment (6-mer frequency, TF over GST control); with ERG, 1.19 fold enrichment (6-mer frequency, TF over GST control); with ELF1 it was 1.18 fold enrichment (6-mer frequency, TF over GST control); in the test with EHF, 1.08 fold enrichment (6-mer frequency, TF over GST control). The binding signal is 1.09 fold enrichment (6-mer frequency, TF over GST control) with SPI1; 1.17 fold enrichment (6-mer frequency, TF over GST control) with SPIB; 1.35 fold enrichment (6-mer frequency, TF over GST control) in the test with ELK3.
Consider GGCTCT, for which the binding signal in the test with FLI1 was 1.15 fold enrichment (6-mer frequency, TF over GST control); with ELK1 it was 1.23 fold enrichment (6-mer frequency, TF over GST control); with GABPA, 1.23 fold enrichment (6-mer frequency, TF over GST control); with ERG, 1.26 fold enrichment (6-mer frequency, TF over GST control); with ELF1, 1.29 fold enrichment (6-mer frequency, TF over GST control); with EHF it was 1.27 fold enrichment (6-mer frequency, TF over GST control). In addition, the binding signal in the test with SPI1 is 1.18 fold enrichment (6-mer frequency, TF over GST control); in the test with SPIB it was 1.26 fold enrichment (6-mer frequency, TF over GST control); with ELK3, 1.42 fold enrichment (6-mer frequency, TF over GST control).
GCACTA: the binding signal is 1.18 fold enrichment (6-mer frequency, TF over GST control) in the test with FLI1; 1.2 fold enrichment (6-mer frequency, TF over GST control) with ELK1; 1.23 fold enrichment (6-mer frequency, TF over GST control) in the test with GABPA; 1.11 fold enrichment (6-mer frequency, TF over GST control) in the test with ERG; 1.16 fold enrichment (6-mer frequency, TF over GST control) with ELF1; 1.21 fold enrichment (6-mer frequency, TF over GST control) with EHF. Further, the binding signal is 1.19 fold enrichment (6-mer frequency, TF over GST control) with SPI1; 1.3 fold enrichment (6-mer frequency, TF over GST control) with SPIB; 1.23 fold enrichment (6-mer frequency, TF over GST control) with ELK3.
With AATGCA, the binding signal with FLI1 is 1.25 fold enrichment (6-mer frequency, TF over GST control); with ELK1 it was 1.28 fold enrichment (6-mer frequency, TF over GST control); in the test with GABPA, 1.28 fold enrichment (6-mer frequency, TF over GST control); with ERG it was 1.29 fold enrichment (6-mer frequency, TF over GST control); with ELF1, 1.27 fold enrichment (6-mer frequency, TF over GST control); with EHF, 1.25 fold enrichment (6-mer frequency, TF over GST control). For the same sequence, the binding signal with SPI1 was 1.21 fold enrichment (6-mer frequency, TF over GST control); in the test with SPIB it was 1.34 fold enrichment (6-mer frequency, TF over GST control); in the test with ELK3 it was 1.3 fold enrichment (6-mer frequency, TF over GST control).
For the sequence ATATCG, the binding signal with FLI1 was 1.09 fold enrichment (6-mer frequency, TF over GST control); in the test with ELK1 it was 1.16 fold enrichment (6-mer frequency, TF over GST control); with GABPA, 1.14 fold enrichment (6-mer frequency, TF over GST control); with ERG, 1.08 fold enrichment (6-mer frequency, TF over GST control); in the test with ELF1 it was 1.16 fold enrichment (6-mer frequency, TF over GST control); with EHF, 1.13 fold enrichment (6-mer frequency, TF over GST control). For the same sequence, the binding signal with SPI1 was 1.23 fold enrichment (6-mer frequency, TF over GST control); in the test with SPIB, 1.17 fold enrichment (6-mer frequency, TF over GST control); with ELK3 it was 1.19 fold enrichment (6-mer frequency, TF over GST control).
